The nature of experiment [1]: MELAS cybrid and Rieske KO viability enhancers – cell-based, MELAS cybrids, Rieske KO mouse fibroblasts, CellTiter-Glo, primary screen (AID 1508586;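 active = mean z-score across replicates of 1.96 or higher in either the MELAS or the Rieske mutant cell line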;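 also: z relative to plate mean and SD of compound and empty wells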). The following applies: low glucose.
Experiment [2] has as its target NAD(+) hydrolase SARM1 (Homo sapiens) (UniProt Q6SZW1). The experiment is described as follows: blocking NAD cleavage by SARM1 SAM-TIR – cell lysate, NAD-Glo luminescence (AID 1508614;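 active = compound whose remaining NAD level is above about 45 nM, limit read from the data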;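 also: higher remaining NAD means stronger inhibition of SARM1 NADase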). Conditions: SAM-TIR HEK293T lysate NADase, at 1 µM, stronger effect = higher value.
Experiment [3] can be described thus: compounds altering circadian rhythm period length – cell-based, LOPAC library, luminescence reporter (AID 2774).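 Also: values are relative to mean of DMSO wells on each plate.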 Conditions: circadian reporter cells, at 7 µM, actives lie on both sides.
Experiment [4] has as its system Hepatitis C virus NS3 helicase. The experiment in a line: blockers of NS3h binding to ssDNA – biochemical, fluorescence polarization, LOPAC1280 library, primary screen (AID 687035; in the data active = inhibition above about 37%). Conditions: Purified HCV NS3 helicase, Cy5-dT15 ssDNA binding fluorescence polarization; stronger effect = higher value; concentration not given here. In general terms: Polarisation of emitted light reports the rotation of a fluorescent probe.

Experiment [5] is described as follows: compounds altering Cy5-DNA-NS3h complex signal – biochemical, LOPAC1280, artefact control for HCV NS3 helicase inhibitor project (AID 687037). The following applies: Cy5-DNA-NS3h complex fluorescence interference counterscreen. Background: The purpose of a counterscreen is to sort out artefacts and off-target activity.
Experiment [6] deals with Aerobactin synthetase IucA (Klebsiella pneumoniae). The experiment in a line: inhibition of K. pneumoniae IucA enzyme – biochemical, Tocris library, absorbance (AID 1345561).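 Also: 100% = enzyme without compound and 0% = no enzyme.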 The following applies: purified IucA enzyme assay, absorbance (OD) read-out; stronger effect = lower value;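 tested at 8 µM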.
Experiment [7] relates to Aerobactin synthetase IucA (Klebsiella pneumoniae, hypervirulent). The experiment in a line: biochemical IucA inhibition screen of LOPAC library by absorbance (AID 1346212).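 Also: 100% = no compound wells and 0% = no enzyme wells.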 Conditions: IucA enzyme assay, absorbance (OD) readout; stronger effect = lower value;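 tested at 8 µM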.
Experiment [8] can be described thus: blockers of cellular phospholipid synthesis – cell-based, LOPAC library, screen 4, primary screen (AID 1347384). The following applies: animal cells, phospholipid biosynthesis inhibition screen; at 10 µM.
Experiment [9] concerns Aerobactin synthetase IucA (Klebsiella pneumoniae hvKP1). The experiment is described as follows: IucA enzyme inhibition, primary screen, biochemical, Spectrum library (AID 1346200).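 Also: 100% = wells without compound and 0% = wells lacking enzyme.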 The following applies: malachite green pyrophosphate, A620, at 8 µM, stronger effect = lower value.
The mark [10] stands for this setting: MELAS cybrid survival, CellTiter-Glo 48 h, stronger effect = higher value.
Where [11] appears, read: Rieske KO mouse fibroblast survival, CellTiter-Glo 72 h.

“And” between values parts separate entries of the source, which are not always exact repeats. Equal values may be shown once. The source made the active and inactive calls. Unless noted, no rule for the calls is given here.

Chain of NAD(+) hydrolase SARM1 (Homo sapiens) (Q6SZW1 whole entry, looked up): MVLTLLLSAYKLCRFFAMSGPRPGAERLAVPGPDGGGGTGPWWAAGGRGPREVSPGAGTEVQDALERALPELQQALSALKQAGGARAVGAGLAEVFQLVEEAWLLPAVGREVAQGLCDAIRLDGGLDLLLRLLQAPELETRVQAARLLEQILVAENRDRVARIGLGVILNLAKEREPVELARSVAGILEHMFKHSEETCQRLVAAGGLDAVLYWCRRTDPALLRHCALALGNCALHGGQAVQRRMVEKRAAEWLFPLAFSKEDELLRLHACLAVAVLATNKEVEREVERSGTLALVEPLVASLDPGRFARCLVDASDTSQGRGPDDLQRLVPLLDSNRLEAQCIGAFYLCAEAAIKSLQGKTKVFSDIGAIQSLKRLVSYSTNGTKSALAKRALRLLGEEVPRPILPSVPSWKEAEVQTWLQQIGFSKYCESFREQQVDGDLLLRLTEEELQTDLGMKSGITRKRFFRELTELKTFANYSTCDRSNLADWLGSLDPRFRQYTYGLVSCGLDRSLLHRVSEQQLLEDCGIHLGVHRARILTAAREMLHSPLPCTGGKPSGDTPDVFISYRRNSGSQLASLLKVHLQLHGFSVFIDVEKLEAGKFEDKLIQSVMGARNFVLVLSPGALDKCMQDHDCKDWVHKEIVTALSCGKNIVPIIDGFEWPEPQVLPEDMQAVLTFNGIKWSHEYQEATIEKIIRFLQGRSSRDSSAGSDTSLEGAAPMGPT

For the molecule `CCN(C(C)=O)c1cccc(-c2ccnc3c(C#N)cnn23)c1`, the values for the z-score in [1] (setting [10]) and in [1] (setting [11]) were 0.804 (inactive) and 0.277, respectively. For the same molecule, in experiment [2], the remaining NAD was 10 nM (inactive).
As usually defined, the inhibition is the drop in the measured response relative to a control, in per cent. By remaining activity is commonly meant the signal under treatment as a percentage of the control signal. As for `NCCc1c[nH]c2ccc(O)cc12`, the period change in experiment [3] is -0.28 h (inactive). Further, in experiment [4], the inhibition is -1% (inactive). Besides, the fluorescence ratio (interference) in experiment [5] was 1 (inactive). Also, the remaining activity in [6] is 97.8% (inactive); in experiment [7] it was 107% (inactive). Also, the call in experiment [8] was inactive. Moreover, the z-score in experiment [1] (setting [10]) was -0.165 (inactive) and -0.0524 (inactive); in experiment [1] (setting [11]), -0.179 and -0.331.
In the case of `CCCN1CCC[C@@H]2Cc3[nH]ncc3C[C@H]21`, the period change in experiment [3] is -0.035 hour (inactive) and -0.145 hour (inactive). In experiment [4], the inhibition is -2% (inactive) and -1% (inactive). In [5], the fluorescence ratio (interference) was 1 (inactive). Moreover, the remaining activity was 126% (inactive) in [6] and 117% (inactive) in experiment [7]. In addition, the outcome in experiment [8] was inactive. For the same molecule, the z-score in experiment [1] (setting [10]) was 0.372 (inactive); in [1] (setting [11]), -0.161.
With `CC(C)C[C@@H](CN)CC(=O)O`, the activity remaining in experiment [9] was 121% (inactive).
Turning to `C=CCSSCC=C`, the activity remaining in experiment [9] was 94.6% (inactive).
For the molecule `O=c1c(O)c(-c2ccc(O)c(O)c2)oc2c(O)c(O)cc(O)c12`, the activity remaining in experiment [9] is 118% (inactive).
Same read-out and setting: as for `O=C1CCCC2C3CC(CN12)[C@@H]1CCCCN1C3` (stereo partly drawn), the figure is 119% (inactive).

The values are drawn from PubChem BioAssay.
